From PubChem BioAssay
In the library only some 2.2% were active in any assay of this set; here they are far more common.
CHRM4 antagonist: human M4 muscarinic receptor antagonists, primary screen, CHO cells, Fluo-8 calcium fluorescence. AID 624125, 2012. inhibition, % at 3 µM. CHO-hM4 cells, ACh EC80. 360,000 tested, 0.73% active. Muscarinic acetylcholine receptor M4 (Homo sapiens), P08173;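 active = inhibition above its plate's cutoff, the mean inhibition of sample wells plus 3 SD, cut at about 27% in these data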;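 note: 0% = acetylcholine EC80 with DMSO and 100% = DMSO without agonist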
Target sequence (P08173 whole entry, looked up): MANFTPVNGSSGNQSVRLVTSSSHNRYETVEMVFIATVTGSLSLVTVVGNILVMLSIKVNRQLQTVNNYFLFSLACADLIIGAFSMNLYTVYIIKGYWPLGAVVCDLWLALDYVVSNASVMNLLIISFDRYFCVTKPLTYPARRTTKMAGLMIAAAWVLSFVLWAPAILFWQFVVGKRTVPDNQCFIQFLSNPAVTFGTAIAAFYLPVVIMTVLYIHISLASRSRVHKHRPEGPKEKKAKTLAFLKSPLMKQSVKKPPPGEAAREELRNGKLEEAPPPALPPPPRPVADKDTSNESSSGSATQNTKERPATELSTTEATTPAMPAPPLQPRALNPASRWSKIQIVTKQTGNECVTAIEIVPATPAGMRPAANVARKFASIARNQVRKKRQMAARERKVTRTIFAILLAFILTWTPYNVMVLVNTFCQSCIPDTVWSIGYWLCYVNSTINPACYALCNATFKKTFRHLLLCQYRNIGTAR
M1 PAM: human M1 muscarinic receptor positive allosteric modulators, primary screen, CHO-K1 cells, Fluo-8 calcium fluorescence, 1536-well | CHO-K1 hM1, ACh EC20; 0% = ACh EC20, 100% = maximal ACh | activation, % at 3 µM | Muscarinic acetylcholine receptor M1 (Homo sapiens), P11229 | 360,000 tested, 0.088% active; in the data active = activation above about 19%, passing the limit was not always enough
M1 antag: human M1 muscarinic receptor antagonists, primary screen, CHO-K1 cells, Fluo-8 calcium fluorescence, 1536-well; inhibition, % at 3 µM; Muscarinic acetylcholine receptor M1 (Homo sapiens), P11229; 360,000 tested, 1.3% active; CHO-K1 hM1, ACh EC80 antagonist;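 active = percent inhibition above its own plate's cutoff, namely the mean of that plate's compound wells plus 3 SD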;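 note: peak over basal fluorescence ratio during 140 s after agonist addition; 0% = ACh EC80 plus DMSO and 100% = DMSO alone without agonist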
CHRM4 PAM: human M4 muscarinic receptor positive allosteric modulators, primary screen, CHO-K1 cells, Fluo-8 calcium fluorescence; Muscarinic acetylcholine receptor M4 (Homo sapiens), P08173; CHO-K1 hM4/Gqi5, ACh EC20; 0% = ACh EC20, 100% = maximal ACh; activation, % at 3 µM; 360,000 tested, 0.4% active;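 active = activation above its plate's cutoff, the mean activation of sample wells plus 3 SD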
CHRM1 agonist: human M1 muscarinic receptor agonists, primary screen, Fluo-8 calcium fluorescence, CHO-K1 cells, HTS; Muscarinic acetylcholine receptor M1 (Homo sapiens), P11229; CHO-K1 hM1, agonist mode; 0% DMSO, 100% acetylcholine EC100; activation, % at 3 µM; 360,000 tested, 0.33% active;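 active = activation above the run's mean compound activation plus 3 SD, cut at about 16% in these data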;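 note: peak over basal fluorescence ratio within a 140 s kinetic read after compound addition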
M4 ag: human M4 muscarinic receptor agonists, primary screen, CHO-K1 cells, Fluo-8 calcium fluorescence. CHO-K1 hM4/Gqi5; vehicle 0%, full acetylcholine response 100%. activation, % at 3 µM. 360,000 tested, 0.14% active;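 active = activation above the run mean over all test wells plus 3 SD, cut at about 32% in these data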;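 note: peak over basal fluorescence ratio per well then scaled between controls; 0% = DMSO wells and 100% = acetylcholine at EC100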
Numbers without * were called inactive.

SMILES	CHRM4 antagonist	M1 PAM	M1 antag	CHRM4 PAM	CHRM1 agonist	M4 ag
COc1cc(C(=O)NCc2cccnc2)ccc1OCC(=O)Nc1cccc(C(F)(F)F)c1	-2	-6	7	-8	1	20
CCCC#Cc1cnc2c(c1)C(=O)N([C@H](C)CO)C[C@H](C)[C@@H](CN(C)C(=O)CCN1CCCCC1)O2	20	-25	45*	-12	-11	0
Cc1noc(C)c1CSCC(=O)N1CCN(c2ccc([N+](=O)[O-])cc2)CC1	18	-21	58*	-16	1	18
O=C(Nc1ccc2c(c1)CCC2)C1CCN(c2c3c(nc4ncnn24)CCC3)CC1	0	3	-2	7	-5	-1
Cc1ccc(N/C(SCc2ccccc2C)=C(/C#N)C(=O)NCc2ccco2)cc1C	27*	-1	-11	-21	-5	0
CCOCCCNC(=O)C1c2ccccc2Oc2ccccc21	-14	5	-10	5	-6	-1
CCCN(CCC)CCCNC(=O)c1ccc2c(c1)N(CC)C(=O)c1ccccc1S2=O (stereo not given)	-20	-16	44*	1	-6	1
COc1ccc(NC(=O)[C@@H]2[C@@H]3C(=O)N(C4CCCCC4)C(=O)[C@@H]3C3c4ccccc4C=CN32)cc1 (stereo not given in full)	-3	-16	25*	6	65*	1
CC1(c2ccc(OC(F)F)cc2)NC(=O)N(CC(=O)Nc2ccc3c(c2)OCO3)C1=O (stereo not given)	8	-5	17	3	39*	32*
CCOC(=O)c1c(NC(=O)CN2CCN(S(=O)(=O)c3cc(Cl)ccc3Cl)CC2)sc(C(=O)N(C)C)c1C	41*	-7	22	-13	-6	8
CCCCOc1cc(NCc2ccccc2)c2ncn(C(C)C)c2c1	-23	17	-2	29*	8	11
N#Cc1cccc(NC(=O)CSc2ccc3c4c(cccc24)C(=O)c2ccccc2-3)c1	11	-16	32*	-9	44*	15
CN1CCN(C(=S)NC(=O)c2ccc(Cl)cc2)CC1	-16	9	-13	23*	-10	1
CN(C)CCCNCCCNC(=O)c1ccccn1	4	6	-31	4	-2	1
Oc1ccc(Cl)cc1C=Nc1ccc2c3c(cccc13)CC2	36*	-1	17	-25	22*	71*
O=C1c2ccccc2C(=Nc2ccccc2)C1c1cccc(Br)c1 (stereo not given)	-11	3	-9	19	-4	0
COc1ccc(-n2c(Cc3cccn3C)nnc2SCC(=O)Nc2cccc(OC)c2)cc1	-5	-4	3	18*	-1	-1
CC(=O)c1c(N2CCCCC2)nc(=S)n(-c2ccccc2)c1C	19	-17	15	-9	-7	1
COCCn1c(SCc2cccc([N+](=O)[O-])c2)nc2ccccc2c1=O	-5	-12	5	-11	-6	5
CCN1CCN(Cc2cccc(Oc3ccc(Cl)cc3)c2)CC1	18	-21	54*	-30	-8	5
O=C1NC(c2cccnc2)C(C(=O)c2cccs2)C(O)(C(F)(F)F)N1 (stereo not given)	-6	11	-10	13	-2	0
CCOC(=O)C1CCCN(c2ncnc3c2cnn3-c2cccc(C)c2)C1 (stereo not given)	11	-26	16	-2	44*	8
Cc1cccc(NC(=O)CN(C)C(=O)c2ccc3ccccc3n2)c1C	-5	19	-18	1	3	3
CCOC(=O)C1CCCN(C(=O)c2sc3nc(-c4ccc(OC)cc4)cn3c2C)C1 (stereo not given)	-1	-6	-1	1	28*	1
O=C(NCc1ccc(F)cc1)Nc1ccccc1	0	3	-4	-2	-1	2
SMILES	CHRM4 antagonist	M1 PAM	M1 antag	CHRM4 PAM	CHRM1 agonist	M4 ag
C[C@H](O)C#Cc1ccc2c(c1)O[C@@H](CN(C)C(=O)c1ccncc1)[C@@H](C)CN([C@H](C)CO)S2(=O)=O	-6	8	-12	6	-4	0
COc1ccc(Nc2ncnc3ccccc23)cc1	1	9	-12	15	-2	1
CCCCCCn1nc(C(=O)OCC(=O)c2c(N)n(C)c(=O)n(C)c2=O)c2ccccc2c1=O	10	-17	39*	-13	-2	16
COc1cccc(NC(=O)CSc2nnc(-c3ccoc3C)n2CC2CCCO2)c1 (stereo not given)	3	2	0	-3	-3	1
CCn1cc(CNC(=O)C2CCC(=O)N(Cc3ccccc3F)C2)cn1 (stereo not given)	-18	6	-9	5	-6	2
CCOc1ccc(/C=C2\SC(=S)NC2=O)cc1OC	-2	11	-10	-2	-7	3
CC(=O)c1c(C)[nH]c(C(=O)OCC(=O)Nc2cc(Cl)ccc2[N+](=O)[O-])c1C	5	-20	25*	-7	9	14
COc1nc(NCCO)nc(Nc2ccc([N+](=O)[O-])cc2)n1	-2	17	-15	25*	0	2
CCC(C)NC(=O)C1CCN(S(=O)(=O)c2cc([N+](=O)[O-])ccc2Cl)CC1 (stereo not given)	-8	16	-14	-7	-2	2
COc1ccc(CN(C)C(=O)c2cc(-c3ccccc3)nc3ccc(C)cc23)c(OC)c1	31*	-17	37*	-9	-3	14
S=c1[nH]nc(CN2CCCC2)n1Cc1ccccc1	19	-23	44*	-14	-7	1
O=C(OCc1nnc(-c2ccccc2)o1)c1ccc2c(c1)OCCO2	0	1	1	3	-3	3
N#Cc1cc2ccccc2nc1SCc1ccccn1	6	-2	-3	-13	6	52*
Cc1noc(C)c1S(=O)(=O)N1CCCC(C(=O)N2CCN(C3CCCCC3)CC2)C1 (stereo not given)	1	4	-14	-5	-11	2
Cc1ccc(CNC(=O)COC(=O)CCOc2ccc(C)cc2)cc1	3	10	-14	9	-7	-1
